# Assay results reported in PubChem BioAssay (NCI).
# About 83,000 compounds went through this panel and 20% of them were active in at least one assay; those are over-represented in the sample as a whole.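 A percent growth of 40 corresponds to 60% growth inhibition; 0 means no net growth; -100 means all cells died. Active threshold: below 10.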 A number with no mark means an inactive call. The source made the active and inactive calls.
# Tests used:
# Experiment in all cases: NCI-60 one-dose screen, 48 h (100 = growth as untreated, 0 = no growth, -100 = all killed)
# Conditions in all cases: 10 µM unless noted
# [1] = system: SK-MEL-2 melanoma
# [2] = system: EKVX NSCLC
# [3] = system: SN12C renal
# [4] = system: UO-31 renal
# [5] = system: ACHN renal
# [6] = system: CAKI-1 renal
# [7] = system: A498 renal
# [8] = system: CCRF-CEM leukemia
# [9] = system: MOLT-4 leukemia
# [10] = system: TK-10 renal
Structure (SMILES),growth [1],growth [2],growth [3],growth [4],growth [5],growth [6],growth [7],growth [8],growth [9],growth [10]
Nc1nc(-c2ccc(F)cc2)cc(-c2cnn(-c3ccccc3)n2)n1,96%,99.7%,111%,86.8%,100%,86.2%,85.9%,103%,104%,
COc1ccc(S(=O)(=O)NCCCNc2nccc(-c3c(-c4cccc(N)c4)nc4sccn34)n2)cc1,113%,96.3%,76.7%,76.4%,78.8%,,91.2%,78.4%,75.5%,134%
CCCCCCCCCc1cc(CN2CCCCC2)c(O)c(CN2CCCCC2)c1,86.7%,37.5%,71.9%,44.1%,63.5%,,75%,61.7%,56%,81.1%
COc1cc2nc3cc([N+](=O)[O-])ccc3c(NCCCNCC(C)(C)O)c2cc1OC,-47.5% (active),-19.6% (active),-34.8% (active),1.88% (active),1.58% (active),18.4%,-82.2% (active),1.71% (active),10.5%,
CCCCN(CCCC)Cc1c(C)[nH]c2cc(OC)ccc2c1=O,110%,104%,104%,81.2%,110%,99.1%,95.8%,95.8%,90.9%,
O=C(CN1CCN(c2cc3c(cc2F)c(=O)c(C(=O)O)cn3C2CC2)CC1)Nc1cc(=O)[nH]c(=O)[nH]1,107%,92%,97.7%,79.7%,100%,,100%,109%,102%,100%
Nc1c(C(=O)Nc2cccc3c2OCCO3)sc2nc3c(cc12)C(=O)CCC3,64.9%,24.7%,41.3%,53%,55.4%,,-1.97% (active),16.5%,57.6%,73.3%
CC[C@H](Nc1nc(N)nc(C)c1C#N)c1nc2cccc(NCc3ccc(C(=O)NO)cc3)c2c(=O)n1-c1ccccc1,27.8%,35.6%,11.4%,4.77% (active),4.61% (active),,-38.6% (active),0.318% (active),0.225% (active),1.89% (active)
CNc1nc(C)c(-c2nc(Nc3cccc(S(N)(=O)=O)c3)ncc2F)s1,-50.9% (active),4.38% (active),-17.2% (active),1.38% (active),2.7% (active),,-38.8% (active),-2.73% (active),-26.9% (active),-2.07% (active)
OC(c1cc(-c2ccccc2)nc2ccc(Cl)cc12)C1CCCCN1 (stereo not given),89.2%,63%,66.3%,20.5%,22.1%,,64.6%,64.6%,27.5%,71.3%
O=C(C[C@@H](C(=O)NCc1cccc(C(F)(F)F)c1)N1C(=O)[C@@H](N2C(=O)OC[C@@H]2c2ccccc2)[C@H]1/C=C/c1ccccc1)NC1CCN(Cc2ccccc2)CC1,49.6%,82.3%,82.2%,64.3%,96.2%,,49.8%,21%,-5.43% (active),61%
O=C1C(=O)N(CCCCn2cc(CO)nn2)c2ccccc21,98.8%,92.4%,104%,,101%,87.8%,99.4%,104%,95.7%,102%
Nc1nc2c(c3ncccc13)C(c1ccc(Cl)c(Cl)c1)Cc1ncccc1-2 (stereo not given),18.4%,44.5%,34.1%,,30.2%,30.9%,-13.5% (active),2.45% (active),5.36% (active),29.5%
CC(C)(C)c1nn(-c2ccccc2)c2c1CC1(CN2Cc2ccc3c(c2)OCO3)C(=O)c2ccccc2C1=O,115%,119%,96.5%,104%,89.9%,98.9%,106%,85.2%,80.3%,
Cc1cc(Cl)ccc1Nc1nc(C(F)(F)F)ccc1C(=O)N/N=C/c1ccc(F)cc1,-5.51% (active),16.7%,8.7% (active),,7.12% (active),9.97% (active),8.05% (active),4.12% (active),-6.74% (active),0.832% (active)
CN1Cc2c(cc(CN3CCCCC3)n2C)C(c2ccc(Br)cc2)C1 (stereo not given),114%,77.2%,84.8%,,98.1%,83.7%,98.1%,88.2%,92.5%,92.3%
COC1=CC(=O)C(OC)=C(OC)C1=O,99.3%,98.6%,101%,,111%,95.4%,88.2%,31.9%,-7.34% (active),115%
COc1ccc(Cl)cc1Nc1nc(C(F)(F)F)ccc1C(=O)N/N=C/c1cccnc1,39%,48.5%,62.7%,,36.7%,43.2%,40.8%,13%,2% (active),49%
C=C1CC[C@@H]2[C@](C)(COC(C)=O)[C@H](OC(C)=O)CC[C@@]2(C)[C@@H]1CC(Nc1ccc(S(=O)(=O)Nc2ccc(Cl)nn2)cc1)C1=CCOC1=O (stereo not given in full),58.3%,87.3%,-27.6% (active),18.4%,16.1%,31.8%,89%,-10.3% (active),0.401% (active),
O=C(O)c1cn(C2CC2)c2cc(N3CCN(Cc4nc5c(cnn5-c5ccc([N+](=O)[O-])cc5)c(=O)[nH]4)CC3)c(F)cc2c1=O,120%,93.4%,95.2%,71.8%,103%,94.8%,101%,99%,99.4%,
O=C1/C(=C/c2ccc(F)cc2)CN(C(=O)CCN2CCC(=NO)CC2)C/C1=C\c1ccc(F)cc1,-14% (active),-21.4% (active),-35.4% (active),,-66.3% (active),-46.4% (active),24.9%,-18.3% (active),0.0352% (active),-5.74% (active)
CC[C@H](CO)Nc1nc(NCc2ccccc2)n2ncc(C(C)C)c2n1,11.1%,0.263% (active),17.1%,,4.26% (active),9.58% (active),-21% (active),-0.868% (active),-12.9% (active),15.6%
Cc1cc2c(cc1C)NC1=C(N2)OC(c2c3ccccc3cc3ccccc23)C1=O (stereo not given),31%,22.2%,14.3%,,29%,,142%,20.5%,24.8%,107%
N#Cc1ccc(NC(=O)Nc2ccc(Cc3ccc(NC(=O)Nc4ccc(C#N)cc4)cc3)cc2)cc1,12.8%,14.5%,29.5%,,31.2%,48.5%,49.5%,17.4%,12.5%,48.1%
Oc1ccc(Nc2nccc(-c3ccc4ccccc4c3)n2)cc1,9.62% (active),58.1%,32.4%,,42.8%,27.2%,21.8%,9.76% (active),14.8%,49.4%
O=C(Cn1cc(CN2C(=O)c3ccccc3S2(=O)=O)nn1)Nc1ccc([N+](=O)[O-])cc1Cl,91.9%,103%,94.3%,,95.3%,91.8%,103%,93.4%,96.5%,112%
Cc1cc(=O)oc2cc(Oc3nc(-c4ccc(Cl)cc4)cn4c(-c5ccc(Cl)cc5)cnc34)ccc12,106%,106%,100%,85.5%,97.7%,90.2%,105%,80.6%,74.5%,
O=C(COCc1c(-c2ccccc2)no[n+]1[O-])Nc1ccc(C(=O)/C=C/c2ccc3c(c2)OCO3)cc1,134%,108%,102%,87.4%,94.6%,91.7%,111%,82.4%,77.2%,
Cc1nn(-c2ccccc2)c2nc(C)n(-c3ccc(Br)cc3)c(=O)c12,26.6%,32.1%,48.6%,,44.8%,26.9%,-30.4% (active),13.6%,19.8%,53.1%
